Bioassay records: PubChem BioAssay, National Center for Advancing Translational Sciences (NCATS)
Sampled rows, rich in hits. Any-hit rate of the full collection: about 18%.
Gal4-VP16 FLuc = inhibits Gal4-VP16 luciferase reporter, ROR gamma counter-screen | hit rate 3.5% among 310,000 | AID 2546 | Potency, µM (doses to about 53.6 µM), for inactives: at the highest dose activity, negative = inhibition, actives largely listed as inhibitors | Drosophila S2 Gal4-VP16 UAS-luciferase, luminescence, 20 h;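 further: Gal4-VP16 expression switched on by copper sulfate through the metallothionein promoter; potency means the concentration at half of the fitted maximal effect; nearly all actives have a fitted effect of over 50% in size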
DT40 TDP1 CPT = DT40-hTDP1 cell growth loss with CPT. chicken DT40 Tdp1-/-;hTDP1 cells + 20 nM CPT, ATP luminescence, 48 h. Potency, µM (top dose mostly 46.2 µM), without a hit: top-dose activity change, negative = growth inhibition, most hits filed as inhibitors. hit rate 12% among 420,000. AID 686979; further: potency means the concentration at half of the fitted maximal effect; nearly all actives have a fitted effect of over 55% in size
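Chicken DT40 Tdp1-/- cells complemented with human TDP1, 400 cells/well, exposed to compounds plus 20 nM camptothecin for at least 48 h at 37 C; viability read as ATP content by CellTiter-Glo luminescence.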
TDP1 cell noCPT = qHTS for Inhibitors of human tyrosyl-DNA phosphodiesterase 1 (TDP1): qHTS in cells in absence of CPT. DT40 Tdp1-/- hTDP1 cells, no CPT, ATP luminescence, 48 h. Potency, µM (titrated, usually from 46.2 µM), without a hit: top-dose activity change, negative = growth inhibition, hits mostly inhibitors. hit rate 15% among 420,000. AID 686978, 2013; further: potency means the concentration at half of the fitted maximal effect; nearly all actives have a fitted effect of over 55% in size
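No-CPT arm: Tdp1-/-;hTDP1 DT40 cells (400/well) plus compounds, incubated ≥48 hr at 37 °C. Readout CellTiter-Glo luminescence.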
IL1B secr inh = blocks inflammasome-driven IL-1 beta release. activity change, % at 57.5 µM. THP-1 LPS/ATP IL-1B secretion, AlphaLISA, 16 h; stronger effect = lower value. hit rate 4.7% among 360,000. AID 743279; in the data active means activity change below about -50%; inconclusive means mostly about -30% to -49%
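Secreted IL-1B measured by AlphaLISA bead assay after 16 h compound exposure of THP-1 cells; compounds (final up to 57.5 uM) added 1 h before LPS (250 ng/mL) and ATP (1.25 mM) stimulation; lower signal means less secretion.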
LDHA inh = inhibitors of human lactate dehydrogenase A | AID 1347041 | hit rate 0.15% among 480,000 | purified LDHA, NADH/diaphorase-resazurin fluorescence; stronger effect = lower value | P00338 | activity change, % (values are at about 110 or 230 µM); in the data active means activity change below about -30%; inconclusive means mostly about -25% to -30%;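 further: plate controls were DMSO wells for no effect and wells without enzyme for full effect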
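Resorufin fluorescence (ex540/em590), read at 0 and 20 min after diaphorase/resazurin addition, reports the NADH left after a 5 min room-temperature reaction of 2 nM human LDH5 with 0.06 mM NADH and 0.2 mM pyruvate.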
RORgamma inh = blocks mouse ROR gamma transcriptional activity. Drosophila S2 Gal4-RORgamma UAS-luciferase reporter, 20 h. AID 2551. Potency, µM (doses to about 53.6 µM), without a hit: at the top dose activity change, negative = inhibition, actives largely listed as inhibitors. hit rate 5.4% among 310,000. P51450; further: potency means the concentration at half of the fitted maximal effect; nearly all actives have a fitted effect of over 60% in size
Target sequence (P51450 whole entry, looked up, the tested form may be a part): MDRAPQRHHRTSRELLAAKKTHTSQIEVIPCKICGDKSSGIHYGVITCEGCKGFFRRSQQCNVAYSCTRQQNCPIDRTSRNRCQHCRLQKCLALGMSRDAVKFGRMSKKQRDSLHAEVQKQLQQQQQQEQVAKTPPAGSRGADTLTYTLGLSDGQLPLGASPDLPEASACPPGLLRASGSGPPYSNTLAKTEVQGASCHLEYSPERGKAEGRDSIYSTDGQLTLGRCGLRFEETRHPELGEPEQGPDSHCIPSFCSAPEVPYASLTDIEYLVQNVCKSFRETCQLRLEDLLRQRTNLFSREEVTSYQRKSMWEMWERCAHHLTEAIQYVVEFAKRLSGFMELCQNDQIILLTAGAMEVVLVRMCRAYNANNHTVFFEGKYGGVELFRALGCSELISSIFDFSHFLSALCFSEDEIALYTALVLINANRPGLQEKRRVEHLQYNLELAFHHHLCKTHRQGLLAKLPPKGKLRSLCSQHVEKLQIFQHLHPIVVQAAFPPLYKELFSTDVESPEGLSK
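Stably transfected Drosophila Schneider cells are the test system, with ROR gamma fused to Gal4 and luciferase under UAS control; luminescence is read after 20 hr of 700 uM copper sulfate induction at ambient temperature.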
An asterisk follows results filed as active; ? = inconclusive; . = no result shown; [ ] = dose if it differs, or a comment. Unless noted, the call rests on the fitted dose curve; in most records, active means well fitted curve in the direction sought with a large enough effect; inconclusive means small, poorly fitted or top-dose-only effect, or another doubt; inactive means no such curve, though single readings can be large; an effect the other way counts as inactive or inconclusive. Unless noted, on the % scale 0 is the no-effect control and ±100 the full control effect.

SMILES	Gal4-VP16 FLuc	DT40 TDP1 CPT	TDP1 cell noCPT	IL1B secr inh	LDHA inh	RORgamma inh
CCOC(=O)N1CCC(NC(=O)c2ccc3c(c2)N=C(C)c2ccccc2S3)CC1	-5%	?	?	22	-3	17%
COC(=O)c1ccc(/C=C/C(=O)c2cccs2)cc1	.	.	.	.	6	.
CC(=O)c1c(C)[nH]c2ccccc12	.	.	.	.	10	.
CC(C)NC(=O)NC(=O)C(C)Sc1nc2ccccc2[nH]1 (stereo not given)	.	.	.	.	2	.
COc1ccc(-c2noc(-c3csc([C@@H]4C[C@H](O)[C@@H](CO)O4)n3)n2)cc1OC	.	?	?	-17	-11	.
CCCOc1ccc(F)cc1-c1cc(C(=O)Nc2ccc(C)c(NS(C)(=O)=O)c2)[nH]n1	.	16µM*	23µM*	-11	-7	.
Cn1c(=O)c2c(nc(NCc3ccccc3)n2Cc2ccc(Br)cc2)n(C)c1=O	.	.	.	.	1	.
Cc1nc2c3cc(Cl)ccc3n(CCN3CCOCC3)c2s1	1%	?	15µM*	-23	-6	3%
CCOC(=O)c1sc2nc(NC(=O)COc3ccccc3)sc2c1C	7%	?	18µM*	-2	0	24%
CCC(C)NC(=O)Cn1c(=O)ccc2cc(S(=O)(=O)N3CCCC3)ccc21 (stereo not given)	.	?	?	.	-8	.
CN(C)CCCN(C(=O)c1ccc2ccccc2c1)c1nc2cc3c(cc2s1)OCO3	-17%	21µM*	?	-93*	-4	?
O=C(NC1CCCC1)C(c1ccccn1)N(C(=O)c1csnn1)C1CC1 (stereo not given)	-2%	-21%	-28%	-2	-5	-24%
CCCCn1c(=O)[nH]c(=O)c2c1nc(CNc1ccc(F)cc1C)n2CCC(C)C	.	.	.	.	23	.
N#CCCn1c(SCC(=O)Nc2ccc(-c3ccccc3)cc2)nc2ccccc21	.	.	.	.	-12	.
COc1ccccc1C(=O)Nc1nc2ccccc2[nH]1	0.5µM*	4.6µM*	1.8µM*	-25	-3	0.25µM*
COc1cccc(NC(=O)CN(C)C(=O)c2cn(-c3ccccc3)nc2-c2cccs2)c1	.	?	?	-53*	-5	.
CCOc1cc(N2CCOCC2)c(OCC)cc1NC(=O)CN1CCc2ccccc2C1	-1%	23µM*	18µM*	2	3	-20%
COc1cc(/C=N/Nc2ccc(C(=O)O)cc2)cc(OC)c1OC	?	-2%	-20%	0	-1	?
CCOc1ccc2c(c1)C(C)=CC(C)(C)N2S(=O)(=O)c1ccc(Br)cc1	.	.	.	.	9	.
C(=N\n1cnnc1)/c1ccccn1	?	-5%	-13%	20	-13	-36%
CC1=Nc2cc(C(=O)NCCc3ccc(Cl)cc3)ccc2Sc2c(C)ccc(C)c21	.	.	.	.	1	.
CCN(CC)c1nc(=S)nc(NC(C)(C)C)[nH]1	3.2µM*	-1%	?	15	-2	1.3µM*
COc1ccccc1OCC(=O)NNC(=O)c1ccoc1C	-9%	15µM*	?	-9	-2	-16%
CCCNC(=O)C1(C)CCCN(CCC(=O)c2ccccc2)C1 (stereo not given)	.	5.8µM*	7.3µM*	?	-5	.
C=C[C@@H]1c2cc(C)ccc2N(S(=O)(=O)c2ccc(C)cc2)[C@H](c2ccc(OC(C)=O)cc2)C1(C#N)C#N	.	4.6µM*	5.8µM*	13	-5	.
SMILES	Gal4-VP16 FLuc	DT40 TDP1 CPT	TDP1 cell noCPT	IL1B secr inh	LDHA inh	RORgamma inh
O=C(COc1ccccc1[N+](=O)[O-])Nc1cccc(Cl)c1N1CCOCC1	?	16µM*	15µM*	14	-10	?
Cc1cc2c(c(=O)n1CCN(C)C)C(c1ccc(Cl)cc1Cl)C(C#N)=C(N)O2 (stereo not given)	.	.	.	.	15	.
CC(=O)N(c1nc(C)c(C(=O)Nc2ccc3[nH]ccc3c2)s1)C(C)C	.	.	.	.	-24	.
Cc1ccc(NC(=O)Cn2c(=O)n(Cc3ccccc3)c(=O)c3sc4ccccc4c32)cc1	.	5.8µM*	5.8µM*	.	-8	.
CCn1c2ccccc2c2cc(/C=N/n3c(-c4cc(C)[nH]n4)n[nH]c3=S)ccc21	?	21µM*	?	31	-12	-34%
Cc1ccc(-c2csc3ncnc(SCC(N)=O)c23)cc1	-21%[10 µM]	?	?	?	3	1.6µM*
O=C(CCN1CCCCC1)c1ccccc1	0%	11µM*	13µM*	-4	-4	7%
O=C(NCCc1ccccc1)C(=O)NCC(c1cccnc1)N1CCN(c2ccc(F)cc2)CC1 (stereo not given)	.	15µM*	10µM*	.	-5	.
Cc1ccc2c(c1)-c1onc(C(=O)Nc3cc(-c4cccc(F)c4)no3)c1CO2	.	.	.	.	-5	.
CC(C)(C)c1ccc(OCCC(=O)NC2=NCCS2)cc1	8.9µM*	-23%	?	1	-3	3.5µM*
O=C(CC(=O)Nc1cccc(Cl)c1)N/N=C\c1ccccc1	-15%	?	0.29µM*	-28	0	39%
Cc1ccc(-c2nnn(CC(=O)N(C)Cc3ccc(Cl)s3)n2)cc1	.	.	.	.	3	.
Cc1ccc(Cl)cc1NC(=S)NCCSc1ccc(Cl)cc1	.	.	.	.	5	.
O=C(/C=C/c1ccccc1Br)c1ccc(O)c(CCCl)c1	.	.	.	.	1	.
CC(=O)Nc1nn(CC(C)C)c2nc3ccc(C)cc3cc12	.	?	?	-12	3	.
COc1ccc(NC(=O)CCn2c(=O)c3cccn3c3ccccc32)c(OC)c1	-3%	16µM*	21µM*	0	1	25%
O=C(NCc1ccccc1Cl)C1CCCN(c2ncnc3nc[nH]c23)C1 (stereo not given)	.	.	.	.	8	.
Clc1ccc(-c2nnc(COc3nncc4ccccc34)o2)cc1	.	.	.	.	0	.
Cc1cc(NC(=O)NC(=O)c2ccccc2NC(=O)C(C)N)ccc1Oc1ncc(Br)cn1 (stereo not given)	.	0.65µM*	0.58µM*	-1	28	.
COc1ccc(CCNC(=O)c2ccc(SC)cc2OC)cc1	-2%	-14%	?	?	8	19%
Cc1ccc(Nc2nc(N)nc(CN3CCCCCC3)n2)cc1	6%	?	?	-7	1	-2%
CCc1ccccc1NC(=S)NCc1ccc2c(c1)OCO2	11µM*	?	?	4	2	6.3µM*
O=C(Nc1cccc(CN2CCOC2=O)c1)N1CCN(c2ccccc2)CC1	.	.	.	.	-1	.
Cc1ccc(C(C(=O)NCC2CCCO2)N(Cc2ccccc2)C(=O)c2ccc(-c3ccccc3)[nH]2)o1 (stereo not given)	?	?	?	-79*	2	?
Cc1ccc(C2=C(O)C(=O)N(Cc3ccco3)C2c2ccc(C(C)C)cc2)cc1 (stereo not given)	.	.	.	.	-5	.
CCOC(=O)c1cccc(NC(=O)C2=C(C)C(=O)OC23CCCCC3)c1	.	?	?	.	-1	.
Cc1cc(F)ccc1S(=O)(=O)N(Cc1nccn1C)C1CC1	.	.	.	.	-5	.
CC(CC(=O)Nc1nc2ccccc2[nH]1)n1ccnc1 (stereo not given)	-1%	18%	9%	16	-5	4%
